In all, about 5,500 compounds went through this assay and about 2,000 (36%) were called active. Another 18% or so got no clear call; they are omitted. Cut-off read from the data, not from the text of the source: active = normalized growth mostly below about 0.91 (no sharp cut-off); inconclusive = no clear call, values can overlap the other calls; inactive = mostly above about 0.92. The list shows a part of the results.
Assay: chemical genetic growth profiling, strain panel (AID 1159580);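 note: tested at 20 µM; growth read once vehicle control cultures reached saturation at 30 °C; 1 = growth at the plate median or of vehicle wells; lower values mean less growth of the strain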
Conditions: growth OD

Measured: normalized growth

CCCCN(CC)c1c([N+](=O)[O-])cc(C(F)(F)F)cc1[N+](=O)[O-]
inactive: S. cerevisiae deletion strains, locus YJR075W, strain HOC1, hits give low values 1 | S. cerevisiae deletion strains, locus YKL009W, strain mrt4, hits give low values 1.04 | S. cerevisiae deletion strains, locus YKL068W, hits give low values 1.01 | S. cerevisiae deletion strains, locus YKL085W, strain MDH1 (second series), hits give low values 1.01 | S. cerevisiae deletion strains, locus YKL085W, strain MDH1, hits give low values 1.01 | S. cerevisiae deletion strains, locus YKL160W, strain elf1, hits give low values 1.02 | S. cerevisiae deletion strains, locus YKL190W, strain CNB1, hits give low values 1.02 | S. cerevisiae deletion strains, locus YKR001C, strain vps1, hits give low values 1.04 | S. cerevisiae deletion strains, locus YKR026C, strain gcn3, hits give low values 1.02 | S. cerevisiae deletion strains, locus YKR091W, strain srl3, hits give low values 1.01 | S. cerevisiae deletion strains, locus YLL001W, strain dnm1, hits give low values 1.01 | S. cerevisiae deletion strains, locus YLL026W, hits give low values 1 | S. cerevisiae deletion strains, locus YLL041C, strain sdh2, hits give low values 1.01 | S. cerevisiae deletion strains, locus YLR027C, strain aat2, hits give low values 0.996 | S. cerevisiae deletion strains, locus YLR039C, strain RIC1, hits give low values 1.02 | S. cerevisiae deletion strains, locus YLR058C, strain SHM2, hits give low values 1.01 | S. cerevisiae deletion strains, locus YLR102C, strain apc9, hits give low values 1.01 | S. cerevisiae deletion strains, locus YLR113W, strain HOG1, hits give low values 0.973 | S. cerevisiae deletion strains, locus YLR221C, strain rsa3, hits give low values 1 | S. cerevisiae deletion strains, locus YLR258W, strain gsy2, hits give low values 1.01 | S. cerevisiae deletion strains, locus YLR262C, strain YPT6 (second series), hits give low values 0.995 | S. cerevisiae deletion strains, locus YLR262C, strain YPT6, hits give low values 1.02 | S. cerevisiae deletion strains, locus YLR268W, strain sec22, hits give low values 1.02 | S. cerevisiae deletion strains, locus YLR320W, strain mms22, hits give low values 1.02 | S. cerevisiae deletion strains, locus YLR330W, strain CHS5, hits give low values 1.01 | S. cerevisiae deletion strains, locus YLR342W, strain FKS1 (second series), hits give low values 1.08 | S. cerevisiae deletion strains, locus YLR342W, strain FKS1, hits give low values 1 | S. cerevisiae deletion strains, locus YLR357W, strain rsc2, hits give low values 1.03 | S. cerevisiae deletion strains, locus YLR370C, strain arc18, hits give low values 1.01 | S. cerevisiae deletion strains, locus YLR371W, strain rom2, hits give low values 1.01 | S. cerevisiae deletion strains, locus YLR384C, strain iki3, hits give low values 1 | S. cerevisiae deletion strains, locus YLR418C, strain cdc73, hits give low values 1 | S. cerevisiae deletion strains, locus YML016C, strain PPZ1, hits give low values 1.01 | S. cerevisiae deletion strains, locus YML032C, strain rad52, hits give low values 1.02 | S. cerevisiae deletion strains, locus YML120C, strain ndi1, hits give low values 1.03 | S. cerevisiae deletion strains, locus YML124C, strain tub3, hits give low values 1.01 | S. cerevisiae deletion strains, locus YMR058W, strain fet3, hits give low values 1.02 | S. cerevisiae deletion strains, locus YMR078C, strain ctf18, hits give low values 1.01 | S. cerevisiae deletion strains, locus YMR125W, strain sto1, hits give low values 1.01 | S. cerevisiae deletion strains, locus YMR129W, hits give low values 1.02 | S. cerevisiae deletion strains, locus YMR205C, strain PFK2, hits give low values 1 | S. cerevisiae deletion strains, locus YMR223W, strain ubp8, hits give low values 1.02 | S. cerevisiae deletion strains, locus YMR231W, strain pep5, hits give low values 0.997 | S. cerevisiae deletion strains, locus YMR263W, strain SAP30, hits give low values 1.02 | S. cerevisiae deletion strains, locus YMR307W, strain GAS1, hits give low values 0.998 | S. cerevisiae deletion strains, locus YNL067W, strain RPL9B, hits give low values 1.01 | S. cerevisiae deletion strains, locus YNL071W, strain lat1, hits give low values 1.02 | S. cerevisiae deletion strains, locus YNL128W, strain TEP1, hits give low values 1.02 | S. cerevisiae deletion strains, locus YNL153C, strain GIM3, hits give low values 1.01 | S. cerevisiae deletion strains, locus YNL183C, strain NPR1, hits give low values 0.999 | S. cerevisiae deletion strains, locus YNL209W, strain ssb2, hits give low values 1.01 | S. cerevisiae deletion strains, locus YNL233W, strain BNI4, hits give low values 1.01 | S. cerevisiae deletion strains, locus YNL248C, strain rpa49, hits give low values 1.02 | S. cerevisiae deletion strains, locus YNL250W, strain rad50, hits give low values 1 | S. cerevisiae deletion strains, locus YNL271C, strain bni1, hits give low values 1.01 | S. cerevisiae deletion strains, locus YNL298W, strain CLA4, hits give low values 1.01 | S. cerevisiae deletion strains, locus YNL307C, strain MCK1, hits give low values 1.02 | S. cerevisiae deletion strains, locus YNL322C, strain KRE1 (second series), hits give low values 1.01 | S. cerevisiae deletion strains, locus YNL322C, strain KRE1, hits give low values 1.01 | S. cerevisiae deletion strains, locus YNR049C, strain mso1, hits give low values 1.01 | S. cerevisiae deletion strains, locus YNR052C, strain pop2, hits give low values 1.02 | S. cerevisiae deletion strains, locus YOL006C, strain TOP1, hits give low values 1.01 | S. cerevisiae deletion strains, locus YOL012C, strain htz1 0.93 | S. cerevisiae deletion strains, locus YOL147C, strain pex11, hits give low values 1.01 | S. cerevisiae deletion strains, locus YOR001W, strain rrp6, hits give low values 1.03 | S. cerevisiae deletion strains, locus YOR061W, strain CKA2, hits give low values 1.01 | S. cerevisiae deletion strains, locus YOR069W, strain VPS5, hits give low values 1.01 | S. cerevisiae deletion strains, locus YOR070C, strain gyp1, hits give low values 1.02 | S. cerevisiae deletion strains, locus YOR080W, strain dia2, hits give low values 1 | S. cerevisiae deletion strains, locus YOR083W, strain WHI5, hits give low values 1.02 | S. cerevisiae deletion strains, locus YOR106W, strain vam3, hits give low values 0.994 | S. cerevisiae deletion strains, locus YOR136W, strain idh2, hits give low values 1.01 | S. cerevisiae deletion strains, locus YOR144C, strain elg1, hits give low values 1.01 | S. cerevisiae deletion strains, locus YOR184W, strain ser1, hits give low values 1.03 | S. cerevisiae deletion strains, locus YOR231W, strain MKK1, hits give low values 1.06 | S. cerevisiae deletion strains, locus YOR265W, strain rbl2, hits give low values 1.03 | S. cerevisiae deletion strains, locus YOR270C, strain vph1, hits give low values 1.06 | S. cerevisiae deletion strains, locus YOR290C, strain snf2, hits give low values 1.04 | S. cerevisiae deletion strains, locus YOR316C, strain cot1, hits give low values 1.01 | S. cerevisiae deletion strains, locus YPL051W, strain arl3, hits give low values 1 | S. cerevisiae deletion strains, locus YPL055C, strain LGE1, hits give low values 1.01 | S. cerevisiae deletion strains, locus YPL078C, strain atp4, hits give low values 1.02 | S. cerevisiae deletion strains, locus YPL106C, strain sse1, hits give low values 1.03 | S. cerevisiae deletion strains, locus YPL240C, strain hsp82, hits give low values 1.01 | S. cerevisiae deletion strains, locus YPL241C, strain CIN2, hits give low values 1.01 | S. cerevisiae deletion strains, locus YPL256C, strain CLN2, hits give low values 1.05 | S. cerevisiae deletion strains, locus YPR119W, strain clb2, hits give low values 1.01 | S. cerevisiae deletion strains, locus YPR141C, strain kar3, hits give low values 1.01 | S. cerevisiae deletion strains, locus YPR163C, strain tif3, hits give low values 1.01 | S. cerevisiae deletion strains, locus YPR167C, strain met16, hits give low values 1.02 | S. cerevisiae deletion strains, strain wtn01, hits give low values 1.01 | S. cerevisiae strains, strain wild type, hits give low values 1.01

Reference: PubChem BioAssay AID1159580 (chemical genetic matrix, 2015)
